TDP1 inh: blocks human tyrosyl-DNA phosphodiesterase 1; Q9NUW8; recombinant TDP1, AlphaScreen DNA substrate cleavage; actives 0.28% (n = 350,000); Potency, µM (series often up to 130 µM), for the others: at the top dose activity change, negative = inhibition, most hits filed as inhibitors; note: potency is the fitted concentration of half-maximal effect; % is set by controls: 0 for no effect and ±100 for the full control effect; nearly all actives have a fitted effect of over 40% in size
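Recombinant E. coli-expressed Tdp1 (1 nM) preincubated with compound 15 min at RT, then 5'-biotin/3'-phosphotyrosine-FITC DNA substrate (15 nM) added for 5 min. AlphaScreen beads (10 ug/ml) added, 10 min RT; tyrosine-FITC cleavage read as signal loss.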
BAZ2B block: inhibitors of human BAZ2B bromodomain | Potency, µM (titrated, usually from 114 µM), for inactives: at the highest dose activity change, negative = inhibition, actives largely listed as inhibitors | actives 4.4% (n = 360,000) | AlphaScreen BAZ2B-H3K14Ac peptide displacement; note: potency is the fitted concentration of half-maximal effect; % is set by controls: 0 for no effect and ±100 for the full control effect; nearly all actives have a fitted effect of over 60% in size
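Protein-peptide AlphaScreen: BAZ2B 50 nM, b-H3K14Ac 50 nM, 1x PBS pH 7.4 + 0.01% Tween-20. Preincubation 30 min RT; cpd 30 min RT (top 110 uM); beads 20 min RT, light-protected.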
Six1-Eya2 inh: blocks human Six1 binding to Eya2. actives 0.56% (n = 360,000). activity change, % (concentration not given with the values). AlphaScreen GST-Six1/His-Eya2 binding, biochemical; active compounds read low; in the data active = activity change below about -65%; inconclusive = mostly about -30% to -63%; note: % is set by controls: 0 for no effect and ±100 for the full control effect
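Homogeneous AlphaScreen proximity assay pairing GST-Six1 with His-tagged Eya2 (added as 5X mix: 250 nM and 500 nM) in 50 mM Tris pH 8.0, 300 mM NaCl, 1 mM TCEP. Glutathione donor and nickel acceptor beads; 1 h, 37 °C, dark.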
JMJD2A Tudor inh: blocks the human JMJD2A Tudor domain; O75164; AlphaScreen JMJD2A-Tudor / H3K4me3 peptide binding; Potency, µM (series often up to 114 µM), inactives show at the highest dose activity change, negative = inhibition, most hits filed as inhibitors; actives 4.4% (n = 390,000); AID 504339; note: potency is the fitted concentration of half-maximal effect; % is set by controls: 0 for no effect and ±100 for the full control effect; nearly all actives have a fitted effect of over 50% in size
HP1b chromo inh: blocks HP1-beta chromodomain binding to methylated histone tails; actives 0.56% (n = 390,000); AID 540317; P83916; AlphaScreen HP1-beta / biotin-H3K9me3 peptide binding; Potency, µM (top dose mostly 114 µM), for the others: at the top dose activity change, negative = inhibition, most hits filed as inhibitors; note: potency is the fitted concentration of half-maximal effect; nearly all actives have a fitted effect of over 70% in size
Target sequence (P83916 whole entry, looked up): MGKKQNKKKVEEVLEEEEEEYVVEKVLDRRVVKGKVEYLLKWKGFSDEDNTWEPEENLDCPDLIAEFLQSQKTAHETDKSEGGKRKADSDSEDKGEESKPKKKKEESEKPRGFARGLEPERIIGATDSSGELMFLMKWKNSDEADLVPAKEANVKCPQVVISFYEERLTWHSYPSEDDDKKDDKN
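Compound inhibition of the preformed complex between 50 nM HP1-beta and 50 nM biotinylated H3K9me3 peptide was read by AlphaScreen. Buffer was PBS pH 7.4 with 0.01% Tween-20. Incubations ran 30 min at room temperature, with 10 ug/mL donor/acceptor beads.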
CtBP-E1A blk: blocks the CtBP interaction with E1A. AlphaScreen GST-E1A/His-CtBP binding, 1536-well; active compounds read low. activity change, % (concentration not given with the values). actives 0.49% (n = 340,000). AID 651724; in the data active = activity change below about -65%; inconclusive = mostly about -30% to -63%; note: % is set by controls: 0 for no effect and ±100 for the full control effect
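In 5 uL wells, 23 nL compound meets equimolar GST-E1A and His-CtBP (5X stock 125 nM each) for 2 h, 37 °C. Beads (5X, 50 ug/mL) then 1 h, 37 °C, dark.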
An asterisk follows results filed as active; ? = inconclusive; nt = not tested or not shown; ! = repeats disagree; [ ] = dose if it differs, or a comment. Rows were chosen to be rich in hits. Some 5.3% of all compounds tested hit in one or more screens of this group. Unless noted, calls come from the whole dose curve; as a rule, active = well fitted inhibition curve with a large enough effect; inconclusive = small, poorly fitted or top-dose-only effect; inactive = no such curve, though single readings can be large or run the other way.

SMILES	TDP1 inh	BAZ2B block	Six1-Eya2 inh	JMJD2A Tudor inh	HP1b chromo inh	CtBP-E1A blk
CC(C)COP(=O)(c1ccc(N(C)C)cc1)C(O)c1ccccn1 (stereo unspecified)	4%	nt	-4	1.3µM*	27%	-6
CC1(C)CC(N2CCCC2)=CC(=[N+]2CCCC2)C1	-1%	79µM*	5	-15%	-1%	5
O=C(COc1ccc(F)cc1Cl)Nc1nc(-c2ccccn2)cs1	-8%	10%	nt	nt	nt	nt
CCOc1ccccc1C(=O)N/N=C/c1cccc2cccnc12	5%	45µM*	?	?	18%	?
Cc1c(C(=O)NC(=S)Nc2ccc(NC(=O)c3cccs3)cc2)oc2ccccc12	7%	50µM*	0	-7%[11.4 µM]	33%	8
CCOc1ccc(C(=O)NC(=S)Nc2ccccn2)cc1[N+](=O)[O-]	7%	-31%	10	-20%	14%	-1
O=C(c1ccccc1)N1CCN(CC(O)COc2cccc3ccccc23)CC1 (stereo unspecified)	nt	0%	-2	-14%	37%	nt
Cc1cc(C)c(Cn2c3ccccc3c3cnn(CC(=O)NCCCc4ccccc4)c(=O)c32)c(C)c1	3%	-3%	nt	?	36%	nt
Cn1c(N)c(C(=O)COC(=O)Cc2ccc(Cl)c(Cl)c2)c(=O)n(C)c1=O	1%	nt	-5	89µM*	26%	nt
O=C(O)c1c[nH]c2c([N+](=O)[O-])cccc2c1=O	nt	nt	-10	20µM*	79µM*	-6
Cc1cccc(NS(=O)(=O)c2nnc(NC(=O)CC(C)C)s2)c1	nt	8%	-1	-4%	44%	nt
CCOC(=O)COc1ccc(C2C(C(=O)OC)=C(C)NC3=C2C(=O)c2ccccc23)cc1Cl (stereo unspecified)	nt	-32%	nt	18µM*	?	nt
O=C(/C=C/c1ccccc1[N+](=O)[O-])N1CCN(c2ccc(F)cc2)CC1	6%	?	-5	-21%	11%	1
Cc1occc1C(=O)Nc1c(F)c(F)c(F)c(F)c1F	3%	18%	-3	1%[11.4 µM]	-21%	6
O=C(CSc1nc2ccccc2c(=O)[nH]1)c1ccc(O)cc1O	2%	2%	-4	-8%	15%	-10
COc1ccc(OC)c(NC(=O)CSc2nn3c(=O)c(C)nnc3s2)c1	1%	3%	?	?	65%	-88*
COc1ccccc1NC(=O)N1CCN(CCc2ccccc2)CC1	1%	-14%	3	-22%	17%	2
CCC(=O)Nc1ccc(C)cc1-c1nc2ccccc2n(CC(=O)Nc2ccccc2Cl)c1=O	6%	-6%	nt	-7%	25%	nt
O=C(Nc1nnc(-c2ccco2)o1)c1ccc(S(=O)(=O)N2CCCCC2)cc1	nt	nt	-13	nt	nt	0
Cc1ccccc1NC(=O)CSc1nc2ccccc2c2nc(CCn3c(C)nc4ccccc43)nn12	3%	-24%	nt	-26%	-4%	nt
CCCCN1C(=O)NC2NC(=O)NC21 (stereo unspecified)	3%[56.1 µM]	20µM*	6	?	-51%	0
COc1ccc(OCC2c3cc(OC)c(OC)cc3CCN2C(=O)C(C)C)cc1 (stereo unspecified)	2%	-37%	3	56µM*	-8%	3
Cc1cc(C)cc(NC2=NCC(=O)N2Cc2ccccc2)c1	0%	-7%	4	-30%	22%	3
COc1ccc(S(=O)(=O)N(CC(=O)NCCc2ccccc2)c2ccc(Cl)cc2)cc1	nt	-3%	nt	-21%	-8%	nt
Cc1ccc(C(=O)N/C(=C\c2ccccc2)C(=O)NCc2ccncc2)cc1	7%	50µM*	5	-4%	10%	-1
SMILES	TDP1 inh	BAZ2B block	Six1-Eya2 inh	JMJD2A Tudor inh	HP1b chromo inh	CtBP-E1A blk
CCOC(=O)Cc1csc(NC(=O)Cc2ccccc2)n1	3%	-16%	7	-9%	27%	-21
O=C1/C(=C/c2cccc(Cl)c2)SC(=S)N1CCC(=O)N1CCCCC1CCO (stereo unspecified)	8%	28µM*	-10	-11%	22%	nt
O=C(NCCc1ccc(O)c(O)c1)C1COc2ccccc2O1 (stereo unspecified)	9%[0.0935 µM]	-13%	1	18µM*	35µM*	0
Cc1ccc(CNC(=O)C(C)n2ccc3cc(S(=O)(=O)N4CCCC4)ccc32)cc1 (stereo unspecified)	6%	-11%	nt	-19%	0%	nt
C/C(CCc1ccc2c(c1)OCO2)=N\N=C(/N)SC1CC(=O)N(c2ccccc2F)C1=O (stereo unspecified)	-1%	16µM*	-10	-10%	24%	-3
COc1ccc(/C=C2/CCC(CN3CCOCC3)C2=O)cc1 (stereo unspecified)	nt	nt	-12	79µM*	?	2
O=C(O)CCn1nnc(-c2cccs2)n1	-2%	79µM*	2	-13%	17%	5
CSCC[C@H](NS(=O)(=O)c1ccc(C(C)=O)cc1)c1nnc2ccccn12	40µM*	56µM*	-11	0%	46%	nt
COc1cc(C)c(CNc2cc(C)cc(C)c2)cc1C	3%	?	-15	89µM*	-16%	-11
Cc1csc(NC(=O)CN(C)S(=O)(=O)c2cccc3cccnc23)n1	-8%	-3%	2	-17%	59%	-2
O=C(CN1C(=O)S/C(=C\c2cc(Cl)c(O)c(Cl)c2)C1=O)Nc1ccccc1	nt	45µM*	-7	?	-16%	50
CCN(CC)S(=O)(=O)c1ccc(NC(=O)COC(=O)CNS(=O)(=O)/C=C/c2ccccc2)cc1	7%	31%	-14	-14%	16%	-81*
COC(=O)CN1C(=O)C(O)(c2c(C)[nH]c3ccccc23)c2ccccc21 (stereo unspecified)	1%	32%	nt	-16%	72%	nt
COc1ccc(N2CCN(C(=O)CSc3nnc4n3C(C)(C)Cc3ccccc3-4)CC2)cc1	-1%	?	4	-32%	-2%	1
O=[N+]([O-])c1ccc(O)c(/C=N/Nc2nc3ccccc3[nH]2)c1	10%	32µM*	-92*	?	17%	-97*
Cc1cc(C)c(CSc2nnc(C)n3c2cc2occc23)c(C)c1	5%	40µM*	nt	?	?	nt
Cc1cc2c(s1)c1cnn(Cc3ccc(Cl)c(Cl)c3)c(=O)c1n2C	nt	nt	nt	-30%	nt	nt
CC(C)(C)NC(=O)c1oc2ccccc2c1NC(=O)c1ccc(F)cc1	2%	10%[57.1 µM]	nt	-3%	28%	nt
OCCOCCN1CCN(C2=Nc3ccccc3Sc3ccccc32)CC1	3%	0%	2	-22%	15%	1
Cc1nn(C(C)C(=O)NCCCN2CCCCC2C)c(=O)c2c1sc1ccccc12 (stereo unspecified)	2%	-16%	4	-4%	37%	nt
O=C(CC(c1cccs1)N1Cc2ccccc2C1=O)Nc1ccccc1F (stereo unspecified)	3%	-6%	nt	-12%	4%	nt
